Experimental data as given in PubChem BioAssay AID2625 (National Center for Advancing Translational Sciences (NCATS), 2010).
Results filed as inconclusive are left out. Activity calls are given as the source filed them. Calls follow the shape of the dose curve; as a rule, active = well fitted curve in the direction sought with a large enough effect; inconclusive = small, poorly fitted or top-dose-only effect, or effect the other way, or another doubt; inactive = no such curve, though single readings can be large or run the other way.

These compounds were tested against Pyruvate kinase PKLR (Homo sapiens) (UniProt P30613) (assay: Secondary LDH Assay for Activators of Human Liver Pyruvate Kinase: for Probe SAR). Details: purified hPK-L, LDH-coupled NADH fluorescence kinetic; series mostly up to 58.2 µM.
Chain of Pyruvate kinase PKLR (Homo sapiens) (P30613 whole entry, looked up): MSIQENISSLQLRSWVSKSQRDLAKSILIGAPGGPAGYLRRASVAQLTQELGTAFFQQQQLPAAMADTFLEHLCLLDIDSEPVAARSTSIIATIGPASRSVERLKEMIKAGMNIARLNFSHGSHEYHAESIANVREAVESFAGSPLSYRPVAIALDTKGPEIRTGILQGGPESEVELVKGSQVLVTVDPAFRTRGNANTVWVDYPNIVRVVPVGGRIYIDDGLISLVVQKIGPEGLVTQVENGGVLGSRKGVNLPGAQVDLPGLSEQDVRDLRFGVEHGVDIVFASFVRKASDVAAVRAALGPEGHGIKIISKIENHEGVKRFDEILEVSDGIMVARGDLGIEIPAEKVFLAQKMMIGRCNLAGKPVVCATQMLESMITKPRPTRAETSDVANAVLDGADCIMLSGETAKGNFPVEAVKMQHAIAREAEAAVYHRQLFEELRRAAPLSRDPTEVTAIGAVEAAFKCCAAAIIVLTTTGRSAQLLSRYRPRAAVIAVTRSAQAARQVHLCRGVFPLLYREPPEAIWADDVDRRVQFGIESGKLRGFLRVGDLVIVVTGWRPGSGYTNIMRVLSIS
Summary of the method: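 Purified hPK-L (10 nM) coupled to LDH (1 uM) in pH 8.0 Tris with 0.1 mM PEP, 4 mM ADP, 0.2 mM NADH. Initial rates from kinetic NADH fluorescence depletion over 3–6 min, normalised to uninhibited and fructose-bis-phosphate EC100 activation.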

outcome, inactive:
COc1cccc(N2C(=O)c3ccccc3C2=O)c1
CCCCN1C(=O)c2ccccc2C1=O
O=C1c2ccccc2C(=O)N1c1ccncc1
Cc1c(Cl)cccc1NS(=O)(=O)c1cc2c(cc1Cl)CCC(=O)N2
Cc1ccccc1OC1=NS(=O)(=O)c2ccccc21
CNc1cc2c(cc1S(=O)(=O)Nc1ccc(C)c(C)c1)CCC(=O)N2
Cc1ccc(NS(=O)(=O)c2ccc(F)cc2)cc1C
O=C1c2ccccc2C(=O)N1c1ccc(Cl)cc1
Cc1cc(NS(=O)(=O)c2ccc3c(c2)CCC(=O)N3)ccc1Cl
Cc1ccc(NS(=O)(=O)c2ccc3c(c2)CC(=O)N3C)cc1C
Cc1ccccc1NS(=O)(=O)c1ccc2c(c1)CCC(=O)N2
O=C1c2ccccc2C(=O)N1c1noc2ccccc12
Cc1ccc(-c2nc3ccc(Cl)cn3c2Nc2ccccc2)o1
Cc1cc2c(s1)c1cnn(Cc3ccccc3F)c(=O)c1n2C
O=S(=O)(c1ccc2c(c1)OCCO2)N1CCN(S(=O)(=O)c2c(F)cccc2F)CC1
CN(C)c1cccc(S(=O)(=O)N2CCCN(S(=O)(=O)c3ccc4c(c3)OCCO4)CC2)c1
Cc1cccc(NS(=O)(=O)c2ccc3c(c2)CCC(=O)N3)c1
Cc1ccc(NS(=O)(=O)c2cc3c(cc2/C=C/c2ccccc2)NC(=O)CO3)cc1C
Cc1c(Cl)cccc1NS(=O)(=O)c1cc2c(cc1F)NC(=O)CC2
O=C1CCc2cc(S(=O)(=O)Nc3ccc4c(c3)CCC4)ccc2N1
O=C1c2ccccc2C(=O)N1c1cccc2cccnc12
COc1cccc(OC2=NS(=O)(=O)c3ccccc32)c1
Cc1ccc(Cl)cc1NS(=O)(=O)c1cc2c(cc1Cl)CCC(=O)N2
Cc1cc(N2C(=O)c3ccccc3C2=O)n[nH]1
